The results in this text go back to PubChem BioAssay (NCI).

Several values for one entry are separate records, joined by “and”; a condition that tells them apart may be missing. Equal values may be shown once. About 83,000 compounds went through this panel and 20% of them were active in at least one assay; those are over-represented in the sample as a whole.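 Treatment: one concentration, 48 hours, 96-well format. Scoring: percent growth, with anything below 10 considered active.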 Unmarked numbers belong to inactive results. Activity calls are given as the source filed them. Where a SMILES comes first, the peptide text is derived from it.

This test deals with M14 melanoma. Briefly: NCI-60 one-dose screen, 48 h (100 = growth as untreated, 0 = no growth, -100 = all killed). Conditions: 10 µM unless noted. On the procedure:
Growth inhibition of the M14 human tumor cell line is measured as a screen for anti-cancer activity. Cells are grown in 96 well plates and exposed to the test compound for 48 hours. Compounds are tested at a single concentration, which is 10^-5 M for most compounds. The reported endpoint is percent growth (GI% or GIPRCNT), where numbers from 0 - 100% represent growth inhibition, and numbers from -100% - 0 represent cell death. For example, a value of 40 represents 60% growth inhibition. A value of 0 means no net growth occurred over the course of the experiment. A value of -40 indicates 40% of cells at the beginning of the experiment died by the end of the experiment. A value of -100 means all cells are dead at the end of the experiment.
NCI-60 Human Tumor Cell Lines Screen was performed using the standard one-dose NCI protocol, which is described in more detail at https://dtp.cancer.gov/discovery_development/nci-60/default.htm.
Compounds with GIPRCNT values below 10 were considered active. Activity score was based on GIPRCNT using the following formula: […]
Score is 0 for GIPRCNT values of 100 or above, 50 for GIPRCNT values of 0, and 100 for GIPRCNT values of -100.
`O=C1c2c(O)ccc(O)c2C(=O)c2c(NCCNCCO)ccc(NCCNCCO)c21`: the growth was -79.7% (active) and -97.7% (active).
To `CC1CCC2(OC1)OC1CC3C4CC=C5CC(O)CCC5(C)C4CCC3(C)C1C2C` (stereo not given) belongs 102%; to `ClCCOCCOc1ccc(C2CCCCC2)cc1`, 108%; to `COc1ccc(C(=O)CC(c2ccccc2)C(C#N)c2ccccc2)cc1` (stereo not given), 88%.
Take `COc1ccc(Nc2ccc3ccccc3c2)cc1`: the growth was 72.9%.
For `CC(=O)Nc1ccc(S(N)(=O)=O)cc1`, the growth is 98.6% and 103%.
Take `COc1ccc2cc1Oc1ccc(cc1)C[C@H]1c3cc(c(OC)cc3CCN1C)Oc1c(OC)c(OC)cc3c1[C@H](C2)N(C)CC3`: the growth was -78.8% (active).
To `Cc1ccc(S(=O)(=O)c2ccccc2)cc1` belongs 15.4%; to `Cc1cc(-c2cc(C)c(O)c(C)c2)cc(C)c1O`, 71.6%.
Regarding `NN1CCOC(c2ccccc2)C1` (stereo not given), the growth was 90.9%.
To `O=CN1CCCCC1` belongs 121%.
To `C#CCOC(=O)Nc1ccccc1` belongs 103%; to `Fc1ccc([I+]c2ccc(F)cc2)cc1`, 79%; to `CCCCOC(=O)/C=C\C(=O)NC(N)=O`, 92.1%.
Turning to `Cc1ccc(=O)[nH]n1`, the growth was 111% and 110%.
`CCCCNc1ccc(Nc2ccccc2)cc1`: the growth is 87.5%.
Regarding `COc1ccc(N/C=C/C2=[N+](C)c3ccccc3C2(C)C)c(OC)c1`, the growth is 86.4%.
To `O=[N+]([O-])c1cccc(SSc2cccc([N+](=O)[O-])c2)c1` belongs 94.2%.
To `Nc1nc(N)c2[nH]cnc2n1` belongs 88.2%; to `N#CC(C#N)N=Nc1cc(Cl)ccc1Cl`, 98.5%; to `Cc1cc2ccccc2cn1`, 107% and 111%.
To `CCCCCCCCCCNC(=O)CI` belongs -24.8% (active); to `Nc1ccc2c(O)cc(S(=O)(=O)O)cc2c1`, 98.7%; to `OCC1OC(O)C(O)C(O)C1O` (stereo not given), 101%.
On to `O=C1OC(C(O)C(O)CO)C(O)=C1O` (stereo not given), for which the growth is 96.9% and 100%.
The value for `NC(=O)NCCCC(N)C(=O)O` (stereo not given) was 100%; that for `c1ccc(CNCCNCc2ccccc2)cc1` was 111%; that for `O=c1n(CC2CO2)c(=O)n(CC2CO2)c(=O)n1CC1CO1` (stereo not given) was 61.9%.
In the case of `O=C(Cc1ccccc1)c1ccc(O)c(Cl)c1`, the growth was 30.1%.
Regarding `CC(=O)NCC(=O)c1ccc([N+](=O)[O-])cc1`, the growth is 109%.
For `CC1CCC(C(C)C)C(NNC(N)=O)C1` (stereo not given), the growth was 106%.
The value for `CC(C)(O)C(=O)O` was 101%.
Turning to `CCN(CCNS(C)(=O)=O)c1ccc(N)c(C)c1`, the growth is 108% and 98.6%.
For `OC1COC(OCc2ccccc2)C(O)C1O` (stereo not given), the growth was 96.8%.
The value for `CC(=O)OCC1OC(OC(C)=O)C(OC(C)=O)C(OC(C)=O)C1OC(C)=O` (stereo not given) was 99.6% and 103%; that for `NC(Cc1ccccc1)C(=O)NC(Cc1ccccc1)C(=O)O` (stereo not drawn) (H-Phe-Phe-OH; configuration not given here) was 103% and 97.1%.
The value for `Oc1ccc(Cc2ccccc2Cl)c(O)c1` was 99.1%; that for `OCCN1CCCCCCC1` was 92.3%; that for `Cc1cc(-c2ccc(N=Nc3ccc4c(S(=O)(=O)O)cc(S(=O)(=O)O)c(N)c4c3O)c(C)c2)ccc1N=Nc1ccc2c(S(=O)(=O)O)cc(S(=O)(=O)O)c(N)c2c1O` was 118%.
To `Cl` belongs 107%.
